PubChem BioAssay AID493244 (The Scripps Research Institute Molecular Screening Center, 2011)
Screen size: about 340,000 compounds; about 390 (0.11%) were called active. Only a selection was taken, and actives are over-represented in it overall. A number with no mark means an inactive call.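 Rule for the calls: active = inhibition above the mean inhibition of all tested compounds plus 3 SD (cut at about 17% in these data); inactive = the rest.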

These molecules were tested against Troponin I, cardiac muscle (Homo sapiens) + Troponin T, cardiac muscle (Homo sapiens) + Troponin C, slow skeletal and cardiac muscles (Homo sapiens) (UniProt P19429+P45379+P63316) (assay: calcium desensitizers of cardiac thin filaments – biochemical, IANBD-TnC fluorescence, EC70 calcium, primary screen (AID 493244;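 note: assay run at fixed EC70 calcium of 1.6 mM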)). Conditions: IANBD-labeled cardiac RTF, Ca2+ fluorescence; at 7.15 µM; active compounds read high.
`N#CC1(Nc2ccc(-c3ccc(Cl)cc3)cc2)CCCC1` showed an inhibition of -2.12%. `NS(=O)(=O)c1cccc(NC(=O)CC23CC4CC(CC(Br)(C4)C2)C3)c1` showed an inhibition of -5.43%. `COc1ccc(CCC(=O)Nc2ccc(Cl)c(S(=O)(=O)N3CCOCC3)c2)cc1OC` gave an inhibition of -10.9%. Work on `NC(=O)C1(Nc2ccc([N+](=O)[O-])cc2)CCCC1` yielded an inhibition of 1.13%. With `Cc1cc(OCc2ccc(C(=O)Nc3ccc(C(=O)O)cc3)o2)ccc1Cl` the inhibition was 2%. Work on `CCn1c(SCc2cc(=O)n3ccsc3n2)nc2ccccc21` yielded an inhibition of -0.11%. For `O=C1N=C2SCCN2/C1=C\c1c(Cl)cccc1Cl`, the inhibition was -0.73%. Molecule `CCOC(=O)c1nnn2c1nc(N1CCN(c3ccccc3)CC1)c1ccccc12` has an inhibition of -5.69%. `COc1ccc(/C=C(/NC(=O)c2ccccc2)C(=O)Nc2cccc(C(=O)O)c2)cc1` showed an inhibition of -3.42%. Work on `Cc1nnc(NC(=O)CCC(=O)N2CCC(C)CC2)s1` yielded an inhibition of -6.77%. For `O=C(C[C@H]1C(=O)N(c2ccc(F)c(F)c2)C[C@@H]1Cc1ccccc1)Nc1ccccc1`, the inhibition was -7.8%. `O=C(CN1CCOCC1)Nc1cccc([N+](=O)[O-])c1` was tested, and the inhibition was -4.8%. With `Cc1ccc(C(=O)OCC(=O)NCc2cc(C)c(O)c(C)c2)cc1S(=O)(=O)N1CCCCC1` the inhibition was 0.34%. `CCS(=O)(=O)c1ccc(-c2cccc(NC(=O)c3ccc(Br)o3)c2)nn1` gave an inhibition of 9.7%. `CCN(CC)CCNC(=O)c1ccc(NC(=O)c2c(F)cccc2Cl)cc1` gave an inhibition of -3.23%. `Cc1cc(C)n(Cc2cnc(N3CCOCC3)s2)n1` was tested, and the inhibition was 9.55%. `CCCCn1c(N)c(N(CC(C)C)C(=O)CSc2ccc([N+](=O)[O-])cc2)c(=O)[nH]c1=O` gave an inhibition of -11.5%. `CSCC[C@H](NC(=O)N1CCn2c1nc1ccccc12)C(=O)NC1CCCCC1` was tested, and the inhibition was -6.71%. `Cn1c(N)cc(=O)n(C)c1=S` was tested, and the inhibition was 1.39%. With `CC1(c2ccc3ccccc3c2)NC(=O)NC1=O` (centres undefined) the inhibition was -8.57%. In the case of `O=C(Nc1ccccc1)c1nnsc1S(=O)(=O)c1ccc(Cl)cc1`, the inhibition is reported as -4.97%. For `COC(=O)c1cccc(N(CC(=O)NCC2CCCO2)C(=O)CCC(=O)Nc2cc(C)on2)c1` (centres undefined), the inhibition was 17.2% (active). `COc1ccc(NC2=CC(=S)NC(C)(C)C2)cc1` showed an inhibition of -18.1%. Molecule `CC(NC(=O)COC(=O)C1CCN(S(=O)(=O)c2ccccc2C(F)(F)F)CC1)c1ccccc1` (centres undefined) has an inhibition of -5.89%. Work on `CN(CC1CCCO1)S(=O)(=O)c1ccc(C(=O)Nc2ccc(F)cc2)cc1` (centres undefined) yielded an inhibition of 1.44%. With `COc1ccc(C(=O)NC2CC2)cc1OC1CCN(C/C=C/c2ccccc2)CC1` the inhibition was 0.64%. With `CC1CCCC(NC(=O)COC(=O)[C@@H]2CC(O)CN2S(=O)(=O)c2ccc3c(c2)OCCO3)C1C` (some centres undefined) the inhibition was 20.7% (active). `O=C(Nc1ccc2c(c1)CCC2)c1cccc(S(=O)(=O)Nc2ccccc2Cl)c1` gave an inhibition of 3.16%. Molecule `COc1ccc(NC(=O)CCC(=O)Nc2nnc(C3CCCCC3)s2)cc1` has an inhibition of -6.36%. `CCOC(=O)N1CCN(Cc2nc3cc(NC(=O)CC)ccc3n2CC)CC1` was tested, and the inhibition was -8.27%. For `Cc1ccc(-n2c(=O)c(C#N)cc3c(=O)n4ccccc4nc32)cc1C`, the inhibition was -2.12%. `O=C(N/N=C/c1ccccc1O)/C(=C/c1ccccc1)CCO` showed an inhibition of -2.95%. `CN(C)c1ccc(NC(=O)CN2C3CCCC2CC(NC(=O)c2ccccc2)C3)cc1` (centres undefined) showed an inhibition of 1.88%. For `O=C(c1ccco1)N1CCN(C(=S)Nc2cc(F)cc(F)c2)CC1`, the inhibition was -7.48%. Work on `O=C(/C(=N\O)n1cncn1)c1ccc(Br)cc1Br` yielded an inhibition of -6.03%. `O=c1oc2ccc(C#CC3(O)CCCCC3)cc2cc1-n1cc(-c2ccsc2)nn1` showed an inhibition of 3.02%. In the case of `CSCCC1NC(=O)N(CC(=O)Nc2cccc(S(=O)(=O)N3CCCCCC3)c2)C1=O` (centres undefined), the inhibition is reported as -6.38%. `Cc1cccc(N(C(=O)Cc2cccs2)C(C(=O)NC2CCCC2)c2ccsc2)c1` (centres undefined) was tested, and the inhibition was 18.7% (active). In the case of `Cc1nc2ccc(NC(=O)c3cccc(S(=O)(=O)N4CCOCC4)c3)cc2s1`, the inhibition is reported as 7.38%. `Cc1cccc(-c2c(NC(=O)c3ccco3)oc3ccc(Cl)cc3c2=O)c1` gave an inhibition of -4.74%. Work on `COc1cccc(-n2c(=S)sc3c(=O)n(-c4ccccc4OC)c(SCC4OCCO4)nc32)c1` yielded an inhibition of -13.4%. `COc1ccccc1-c1n[nH]c2c1[C@H](C)CC[C@H]2C(C)C` showed an inhibition of -2.28%. `CCc1nnc(NC(=O)c2cc(S(=O)(=O)N3CCN(CC)CC3)ccc2Cl)s1` showed an inhibition of -8.17%. In the case of `COc1cccc(CNC(=O)C(=O)NCCC2CCCCN2S(=O)(=O)c2ccc(C)cc2)c1` (centres undefined), the inhibition is reported as 18.4% (active).
